Screening results as filed in PubChem BioAssay.
The list is not random: actives were taken first. Their share in the collection is about 4.1%.
NSD2 inh: NSD2 histone methyltransferase inhibitors, primary screen, biochemical, AlphaScreen, single concentration, set 2 | inhibition, % at 12.5 µM | Histone-lysine N-methyltransferase NSD2 (Homo sapiens), O96028 | NSD2 peptide methylation, 120 min | actives 0.54% (n = 310,000); in the data active = inhibition above about 50%
PglD inh: C. jejuni PglD acetyltransferase inhibitors, primary screen, biochemical, DTNB colorimetric, single point | purified PglD enzyme, DTNB colorimetric CoA detection | actives 0.098% (n = 360,000) | inhibition, % at 12.5 µM | UDP-N-acetylbacillosamine N-acetyltransferase PglD (Campylobacter jejuni); in the data active = inhibition above about 16%, passing the limit was not always enough; inconclusive = no clear call, values can overlap the other calls
ALR inh: inhibitors of human ALR sulfhydryl oxidase, primary screen, biochemical, H2O2 detection, HRP-luminol luminescence, single point; purified ALR, DTT oxidation; inhibition, % (no concentration beside the values); FAD-linked sulfhydryl oxidase ALR (Homo sapiens), P55789; AID 485317, 2010; actives 3.8% (n = 290,000);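 active = mean replicate inhibition above about 79%, with every replicate also reaching it, limit read from the data; inconclusive = only one of the two criteria met; inactive = mean below limit and not every replicate reaching it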
Target sequence (P55789 whole entry, looked up): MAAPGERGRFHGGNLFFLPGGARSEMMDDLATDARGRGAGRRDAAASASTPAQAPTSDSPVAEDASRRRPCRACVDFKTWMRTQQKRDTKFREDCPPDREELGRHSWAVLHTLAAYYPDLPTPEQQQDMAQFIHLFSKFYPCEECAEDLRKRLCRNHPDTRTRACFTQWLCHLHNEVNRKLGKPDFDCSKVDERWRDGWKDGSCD
CASP6 VEID inh: human caspase-6 inhibitors, primary screen, biochemical, VEID-R110 fluorescence, single point, set 2 | P55212 | purified caspase-6, Z-VEID-R110 cleavage fluorescence | actives 0.53% (n = 350,000) | inhibition, % at 12.5 µM;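 active = mean inhibition across replicates at least about 35%, with every replicate also reaching that limit, limit read from the data; inconclusive = only one of the two criteria met; inactive = neither criterion met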
Target sequence (P55212 24-179 limits assumed): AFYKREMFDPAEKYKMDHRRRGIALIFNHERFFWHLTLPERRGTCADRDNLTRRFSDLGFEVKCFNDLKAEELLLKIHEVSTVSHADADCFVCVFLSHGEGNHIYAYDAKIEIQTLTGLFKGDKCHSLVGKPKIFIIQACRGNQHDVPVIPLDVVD
Target sequence (P55212 194-293 limits assumed): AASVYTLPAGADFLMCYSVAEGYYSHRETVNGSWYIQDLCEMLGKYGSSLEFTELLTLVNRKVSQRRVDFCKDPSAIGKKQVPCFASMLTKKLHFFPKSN
HIV Env fusion: inhibitors of HIV-1 Env-driven cell-cell fusion, primary screen, HeLa-JRFL effector, CEM21 target cells, luciferase | inhibition, % at 12.3 µM | actives 1.1% (n = 360,000) | AID 651610, 2012;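 active = mean replicate inhibition score of at least 50 and every replicate individually at or above 50; inconclusive = only one of the two criteria met; inactive = mean below 50 and not all replicates reaching 50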
F508del corr: F508del CFTR correction, initial screen, CFBE line, single point; CFBE cells, YFP halide quenching; stimulated with forskolin plus potentiator P3; % fluorescence drop versus neutral controls; activity (quench increase), % at 7.58 µM; actives 0.36% (n = 350,000);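 active = mean added fluorescence quench of at least 8% versus neutral control, with both replicates also reaching 8%; inconclusive = only one of the mean or replicate conditions met; inactive = mean below 8% and not both replicates reaching 8%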;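 also: cells transiently co-express mutant CFTR-F508del with the halide-sensitive YFP; corrector assay measuring rescue of mutant channel to the surface after 24 h compound exposure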
Of the large screens only hits and unclear results are named; the others gave an inactive call; ! = repeats disagree; [ ] = another dose, or the depositor's remark.

CO[C@H]1CN(C)C(=O)c2ccc(NC(=O)NC(C)C)cc2OC[C@H](C)N(C(=O)CC2CC2)C[C@H]1C	none (no result: NSD2 inh, ALR inh)
O=C(C[C@@H]1CC[C@H](NC(=O)CN2CCOCC2)[C@@H](CO)O1)NC1CCCCC1	none (no result: NSD2 inh, ALR inh)
COc1ccccc1C(=O)Nc1ccc2c(c1)nc(CCNC(=O)c1ccco1)n2C	F508del corr 10 (no result: ALR inh)
COCc1cc(C)nc(OCC(=O)N/N=C/c2ccc(OC)c(O)c2)c1C#N	ALR inh 99 (no result: PglD inh)
CCC(=O)N1CCC2(CC1)CN(C(=O)Nc1ccccc1F)[C@@H](CO)c1[nH]c3cc(OC)ccc3c12	none (no result: NSD2 inh, PglD inh, ALR inh, CASP6 VEID inh, HIV Env fusion)
O=S(=O)(c1ccc(Br)cc1Cl)N1CCN(CCO)CC1	none
COc1ccc(C(=O)Nc2ccccc2C(=O)Nc2ccccc2)cc1	F508del corr 8.8 (no result: ALR inh)
CCc1oc(C(=O)O)cc1CN(CC)CC	none (no result: F508del corr)
Cc1cc(NC(=O)CCC(=O)N(Cc2ccco2)C2(C(=O)NC3CCCC3)CCC(C)CC2)no1 (stereo not given)	none (no result: ALR inh)
CCSc1nnc(NC(=O)c2cccc(S(=O)(=O)N(C)c3ccc(C)cc3)c2)s1	ALR inh 98 (no result: CASP6 VEID inh, F508del corr)
Cc1ccc(-c2sc(C)nc2CC(=O)O)cc1	none (no result: CASP6 VEID inh, HIV Env fusion, F508del corr)
COc1ccc(S(=O)(=O)N[C@H]2CC[C@@H](CC(=O)N3CCN(c4ccccc4)CC3)O[C@H]2CO)cc1	none (no result: NSD2 inh, ALR inh)
COc1cc(/C=N/NC(=O)c2cccc(NC(=O)c3ccccc3)c2)ccc1O	ALR inh 98 (no result: NSD2 inh)
CC(=C\c1ccccc1)/C=C1/SC(=O)N(CCCC(=O)Nc2ccc(C(=O)O)cc2)C1=O	ALR inh 97 (no result: PglD inh)
C[C@@H]1CN([C@H](C)CO)C(=O)c2cccc(NC(=O)Nc3ccc(F)cc3)c2O[C@@H]1CN(C)Cc1ccc(C(=O)Nc2ccccc2N)cc1	none (no result: NSD2 inh, PglD inh, ALR inh, HIV Env fusion)
CC(=O)N[C@H]1CC[C@@H](CCNC(=O)C2CC2)O[C@@H]1CO	none (no result: NSD2 inh, ALR inh)
Cc1ccc(N2CCN(C(=O)CNS(=O)(=O)c3ccc(Br)s3)CC2C)cc1 (stereo not given)	ALR inh 98 (no result: PglD inh, CASP6 VEID inh, HIV Env fusion, F508del corr)
C=CCN1C(=O)[C@@]2(O[C@@H](CCn3cc([C@H](O)c4ccccc4)nn3)[C@H]([Si](C)(C)c3ccc(OC)cc3)[C@H]2C)c2ccccc21	none (no result: NSD2 inh, ALR inh)
CO[C@@H]1CN(C)C(=O)c2ccc(NC(=O)Cc3ccccc3)cc2OC[C@H](C)N(C(C)=O)C[C@H]1C	none (no result: NSD2 inh, ALR inh, CASP6 VEID inh, HIV Env fusion)
O=C(CCN1C(=O)/C(=C\C=C\c2ccccc2)SC1=S)Nc1ccccc1C(=O)O	CASP6 VEID inh 45
CNC[C@H]1Oc2c(NC(=O)Nc3ccc4c(c3)OCO4)cccc2C(=O)N([C@H](C)CO)C[C@@H]1C	HIV Env fusion 64[16.7 µM] (no result: NSD2 inh, ALR inh)
CCCCN1C(=O)c2ccc(C(=O)Nc3cccc(C)c3C)cc2C1=O	none (no result: CASP6 VEID inh, HIV Env fusion, F508del corr)
O=C(CCl)NCc1cc(-c2ccc(Cl)cc2)no1	ALR inh 97 (no result: PglD inh)
CC(C)OP(=O)(c1ccc(N(C)C)cc1)C(Nc1ccccc1)c1ccccc1 (stereo not given)	HIV Env fusion 85 (no result: PglD inh)
O=C(CSc1nc2nccnc2c(=O)n1Cc1cccs1)Nc1ccccc1	ALR inh 98.2
N#Cc1cccc(-c2ccc(C3[C@H]4CNC[C@@H]3N4Cc3ccc4c(c3)OCO4)cc2)c1 (stereo not given in full)	none (no result: NSD2 inh, PglD inh, ALR inh, HIV Env fusion)
CCS(=O)(=O)Nc1c(C(=O)O)[nH]c2ccccc12	ALR inh 99 (no result: CASP6 VEID inh, F508del corr)
COc1ccc(S(=O)(=O)Nc2ccc3c(c2)C(=O)N([C@H](C)CO)C[C@@H](C)[C@H](CN(C)Cc2ccc(C(F)(F)F)cc2)OCCCC[C@@H](C)O3)cc1	HIV Env fusion 64[16.7 µM] (no result: NSD2 inh, ALR inh)
O=C1CC(c2ccccc2)Cc2nc(N3CCc4ccccc4C3)ncc21 (stereo not given)	none (no result: PglD inh, CASP6 VEID inh, F508del corr)
O=C(ONC(=O)C1CCCCC1C(=O)NOC(=O)c1ccccc1)c1ccccc1 (stereo not given)	CASP6 VEID inh 40 (no result: ALR inh)
O=C(NC(Cc1ccccc1)C(=O)N1CCN(S(=O)(=O)c2ccccc2F)CC1)c1ccccc1 (stereo not given)	F508del corr 8.7 (no result: HIV Env fusion)
O=C(CSc1nc2c(sc3ccccc32)c(=O)n1CCCN1CCCC1)NCc1ccco1	ALR inh 97.9
Cc1c(C(=O)N2CCOCC2)sc2ncnc(N3CCc4ccccc4C3)c12	none (no result: ALR inh, CASP6 VEID inh, HIV Env fusion, F508del corr)
Oc1ccc(Br)cc1CN1CCCCCCC1	ALR inh 99 (no result: CASP6 VEID inh, F508del corr)
C[C@@H]1CN([C@@H](C)CO)C(=O)c2cc(NC(=O)Nc3ccc(F)cc3)ccc2O[C@@H](C)CCCCO[C@@H]1CN(C)Cc1ccccc1	none (no result: NSD2 inh, ALR inh)
O=C(O)c1ccccc1NC(=O)c1ccccc1Nc1ccccc1	ALR inh 98
COc1ccc(NC(=O)N(C)C[C@@H]2Oc3ccc(NC(=O)CCC(F)(F)F)cc3C(=O)N([C@@H](C)CO)C[C@@H]2C)cc1	none (no result: NSD2 inh, ALR inh)
Cc1nc2ccccc2n1-c1ccccc1	none (no result: CASP6 VEID inh, F508del corr)
CCc1ccc(OCCNc2cc(N3CCNC(C)C3)ccc2[N+](=O)[O-])cc1 (stereo not given)	F508del corr 12.9 (no result: HIV Env fusion)
CCOC(=O)[C@H]1[C@H]2COc3ccc(OC)cc3[C@@H]2N2C(=O)CN(Cc3ccc(Cl)cc3)C(=O)[C@@]12C	HIV Env fusion 63 (no result: NSD2 inh)
CCOC(=O)c1cc2c(=Cc3ccc(N(C)C)cc3)c3ccccc3n2[n+]1C	CASP6 VEID inh 97, F508del corr 9.9 (no result: PglD inh, ALR inh)
CCOC(=O)N/N=C/c1ccc(F)cc1	none (no result: HIV Env fusion)
C[C@H](CO)N1C[C@H](C)[C@H](CN(C)S(=O)(=O)c2cccc(F)c2)OCc2ccccc2-c2c(n(C)c3ccccc23)C1=O	HIV Env fusion 98! (no result: NSD2 inh, ALR inh)
CCOC(=O)Cc1cc(=O)n2[nH]cc(-c3ccc(Cl)cc3)c2n1	ALR inh 99
O=C(NN=Cc1ccccc1O)c1cccc([N+](=O)[O-])c1	F508del corr 11 (no result: ALR inh)
CN(C)c1ccc(NC(=O)C2C3C=CC(C3)C2C(=O)O)cc1 (stereo not given)	ALR inh 99.2, CASP6 VEID inh 41.6 (no result: NSD2 inh)
C[C@@H]1CN([C@H](C)CO)C(=O)c2cc(NC(=O)C3CCCCC3)ccc2O[C@@H](C)CCCCO[C@H]1CN(C)Cc1ccc(C(F)(F)F)cc1	HIV Env fusion inconclusive (no result: NSD2 inh, ALR inh, CASP6 VEID inh)
Cc1ccccc1CS(=O)(=O)c1ccc(C(=O)N2CCC(C)CC2)cc1[N+](=O)[O-]	ALR inh 97.2 (no result: PglD inh)
Nc1c2ccccc2nc2ccccc12	F508del corr 19.7
CC(NC(=O)C(=O)N1CCCCC1)C(c1cccs1)N1CCN(c2ccc(F)cc2)CC1 (stereo not given)	ALR inh 98
C[C@@H]1CN([C@@H](C)CO)C(=O)c2cc(C3=CCCC3)cnc2O[C@@H]1CN(C)Cc1cccnc1	none (no result: NSD2 inh, ALR inh)
Cc1cccc(CSC(Nc2ccc(F)cc2)=C(C#N)C#N)c1	none (no result: PglD inh, ALR inh, CASP6 VEID inh, F508del corr)
O=C(O)c1cc(O)ccc1NC(=O)c1cccc2ccccc12	ALR inh 95.5
O=C(C[C@H]1C[C@H]2c3cc(NS(=O)(=O)c4ccc(F)cc4)ccc3O[C@H]2[C@H](CO)O1)NCc1ccc(-c2ccccc2)cc1	none (no result: NSD2 inh, ALR inh)
COc1cccc(C#Cc2ccc([C@H]3[C@@H](CO)N4C(=O)CN(C(=O)c5ccncc5)C[C@@H]34)cc2)c1	none (no result: NSD2 inh, PglD inh, ALR inh, HIV Env fusion)
C[C@@H]1CCCCO[C@@H](CN(C)C(=O)C2CCCCC2)[C@H](C)CN([C@@H](C)CO)C(=O)c2cc(NS(=O)(=O)c3cn(C)cn3)ccc2O1	none (no result: NSD2 inh, ALR inh)
CCOC(=O)CSC1=Nc2ccccc2C2=NC(CC(=O)NCc3ccc(OC)cc3)C(=O)N12 (stereo not given)	none (no result: PglD inh, CASP6 VEID inh, F508del corr)
C[C@H]1CCCCO[C@H](CN(C)C)[C@@H](C)CN([C@@H](C)CO)C(=O)c2cc(NC(=O)c3ccncc3)ccc2O1	none (no result: NSD2 inh, ALR inh)
